KDM5B inh: inhibitors of human KDM5B histone demethylase; KDM5B demethylase, FDH-coupled NADH fluorescence (FDH is formaldehyde dehydrogenase); Potency, µM (top dose mostly 57.7 µM), actives largely listed as inhibitors; hit rate 2.6% among 220,000; active = well fitted inhibition curve with a large enough effect; also: nearly all actives have a fitted effect of over 70% in size
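qHTS format, multiple compound concentrations. Buffer 50 mM HEPES pH 7.5/0.01% Tween-20; 200 nM KDM5BΔAP final; 10 min compound preincubation; substrate-mix levels 12.5 µM peptide, 25 µM α-KG, 0.25 mM NAD⁺; 30 min RT; ΔRFU.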
Hits are given with their value; i = inactive. The sample as a whole holds a higher share of hits than the screen did.

SMILES	KDM5B inh
Cc1oc(-c2ccc(C(=O)NCc3cccnc3)cc2)nc1CS(=O)c1ccccc1 (stereo not drawn)	i
Cn1c(=O)n(Cc2ccccc2F)c(=O)c2c1ncn2Cc1ccccc1	i
COc1cccc(-c2nc(-c3c(C)noc3C)cc3c2cc(C)n3CCN(C)C)c1OC	40µM
CC(Oc1ccccc1)C(=O)OCc1nc(N)nc(N)n1 (stereo not drawn)	i
O=C(NCc1ccc(F)cc1)Nc1cccc(-c2ccc(N3CCOCC3)nn2)c1	i
COc1cccc(CN2CCC3(CC2)NCCc2c3[nH]c3ccccc23)c1	i
NCCCC(N)(C(=O)O)c1ccccc1 (stereo not drawn)	i
COC(=O)CNC(=O)c1nc(-c2ccccc2OC)c2cnccn12	100µM
Cc1ccc(-c2c(C)nn3c2NC(=O)CCC3=O)cc1S(=O)(=O)NCc1ccc(F)cc1	i
CC(=O)c1ccc(C(=O)N(CCCN(C)C)c2nc3ccc(Br)cc3s2)cc1	i
Cc1ccsc1/C=N/NC(=O)C1CC1	i
Cc1ccc(F)c(Nc2ncncc2-c2nc(-c3ccccc3)no2)c1	i
O=C(NCc1cccs1)c1cc2ccccc2oc1=O	i
O=C(Nc1ccc2oc(-c3cccnc3)nc2c1)c1cccc(Cl)c1	i
CN(Cc1ccccc1)C(=O)C1CCCN(Cc2cccc3ccccc23)C1 (stereo not drawn)	i
C=CCc1c(C)nc(Nc2nc(C)c3ccccc3n2)[nH]c1=O	i
Cc1noc2c(NC3CCOCC3)cc(-c3ccsc3)nc12	i
Cc1cccc(-n2nc(-c3c(C)nc4scc(CC(=O)N5CCOCC5)n4c3=O)cc2C)c1	28µM
Cc1nn(C)c(C)c1S(=O)(=O)N(CC(=O)Nc1ccc(F)c(Cl)c1)c1ccc(C(C)C)cc1	i
CCOC(=O)CCNC(=O)N1CCC(Cc2noc(-c3ccncc3)n2)C1 (stereo not drawn)	i
CC(=O)N1CCN(c2nc(-c3ccccc3)c3ccccc3n2)CC1	i
COc1ccc(-c2cn3cc(C(=O)NCC(N)=O)nc3c(=O)n2CC2CC2)c(F)c1	i
COCCNC(=O)c1ccc2c(c1)NC(C)(COc1ccc(OC)cc1)CO2 (stereo not drawn)	35.5µM
COC(=O)C1=C(C)NC(=O)NC1c1cccc(Oc2ccc(Cl)cc2)c1 (stereo not drawn)	i
CC1(C(=O)Nc2ccc(F)cc2)CN(Cc2ccccc2)Cc2ccc(N3CCOCC3)nc21 (stereo not drawn)	32µM
SMILES	KDM5B inh
CC1(COCC2CC2)COc2ccc(C(=O)N3CCOCC3c3cccc(F)c3)cc2N1 (stereo not drawn)	35µM
COCCNC(=O)c1ccc2c(c1)N(C)C(CC(=O)NC1CCC1)CO2 (stereo not drawn)	28µM
c1ccc2oc(-c3ccnc4nc(C5CCC5)nn34)cc2c1	11µM
COc1ccc(-n2c(=O)c3c(n2Cc2ccccc2)CN(CCCc2ccccc2)CC3)cc1	i
CC1(C)CC(N=Cc2ccccc2O)CC(C)(C)N1	i
COCCNC(=O)c1ccc2c(c1)N(C)C(CC(=O)NCc1ccoc1)CO2 (stereo not drawn)	28.2µM
CS(=O)(=O)Cc1cccc(C(=O)Oc2ccc(Cl)c(Cl)c2)c1	i
CC(NC(=O)c1ccc2c(c1)NC(=O)CS2)c1ccc(F)cc1F (stereo not drawn)	i
CC(OC(=O)Cn1cnc2c1c(=O)n(C)c(=O)n2C)C(=O)Nc1ccc(F)cc1 (stereo not drawn)	i
Cc1ccc(OCc2nc(C3CCCN3C(=O)Nc3ccc(C)c(F)c3)no2)cc1 (stereo not drawn)	i
O=C(NCc1cnccn1)c1ccc(-c2ncc3cnc(-c4cccc(F)c4)cn23)cc1	35µM
CN(Cc1ccccc1)c1ccc2nnc(-c3ccccn3)n2n1	i
CN(C)C[C@@H]1CN(c2ccccn2)C[C@H]1NC(=O)c1ccsc1	22.4µM
COc1ccc(C(NC(=O)Cc2n[nH]c(=O)c3ccccc23)c2ccccc2)cc1 (stereo not drawn)	i
O=C(CCC1CCN(S(=O)(=O)c2cccc(F)c2)CC1)NCCN1CCOCC1	i
Cc1oc(-c2ccccc2)cc1C(=O)NCc1ccncc1	i
COc1ccc(-c2nc(C3CC(=O)N(c4ccc(F)cc4)C3)no2)cc1 (stereo not drawn)	i
O=C(N/N=C/c1ccc(Br)cc1)c1cccc(N/N=C/c2ccc(Br)cc2)c1	i
Cc1noc(-c2ccc(OC3CN(C(=O)Cc4ccccc4)C3)cc2)n1	i
CN1Cc2ncnc(N3CCOCC3)c2CN(c2cccnc2)C1=O	i
c1cc(-c2cc3c(ccn3Cc3ccncc3)c(N3CCOCC3)n2)c2[nH]ncc2c1	25µM
CC(C)NC(=O)NC(=O)CN1CCCc2ccccc21	i
Cc1ccc(-c2nc(C(=O)N3CCN(C(C#N)c4ccc(F)cc4)CC3)cs2)cc1 (stereo not drawn)	i
C#CCN(C(=O)c1ccc(-c2cnco2)cc1)C1CCCCC1	i
Cc1ccc(-c2nccn3cc(C(=O)NCC(C)C)nc23)cc1	i
SMILES	KDM5B inh
Cc1ncsc1CCNC(=O)c1ccc2nc(-c3ccccc3)cn2c1	25.1µM
COc1cccc(-c2nc(SCc3cc(=O)n4cc(C)sc4n3)n[nH]2)c1	i
COc1ccc(S(=O)(=O)N2C[C@@H]3C[C@H](C2)c2ccc(NC(=O)c4ccncc4)c(=O)n2C3)cc1	i
O=C(Nc1ccc(Cl)cc1)NC1CCN(c2nc3ncccc3o2)CC1	i
O=C(c1ccc(Cl)cc1)N1CCn2c(nn(-c3ccc([N+](=O)[O-])cc3)c2=O)C1	i
CNC(=O)c1ccc(CN(C)C(=O)c2ccc(S(=O)(=O)NC3CC3)cc2)cc1	i
CNC(=O)CCn1ncc2cc(OCc3ccccc3-c3cnn(C)c3)ccc21	i
O=C(Nc1ccc(Nc2ccccc2)nc1)c1cccc[n+]1[O-]	i
COc1ccc2[nH]c3c(c2c1)CCNC31CCN(C(=O)c2ccccn2)CC1	i
O=C(NC1CCN(c2cc(-c3ccccc3)[nH]n2)CC1)c1ccccc1	i
O=C(O)COCC(=O)N[C@H]1CCN2C(=O)c3cc(-c4ccccc4)ccc3NC(=O)[C@H]12	i
CCC(C)[C@H](NC(=O)NCc1ccccc1F)C(=O)O (stereo partly drawn)	i
Cc1ccccc1-c1cc(O)c2c(c1)CN(Cc1nccn1C)CCO2	i
COc1cc(C(=O)Oc2c(OC)cccc2OC)ccc1OC(F)F	i
COc1ccc(C(=O)N[C@H]2C[C@H]3C(=O)NC[C@@H](CCC(=O)N4CCN(C)CC4)N3C2)cc1	i
CCCCc1ncc(CN(C)CC2CCCN(CCc3ccc(F)cc3)C2)[nH]1 (stereo not drawn)	i
CC(C)(C)CC(=O)C(C#N)C(=O)NCc1ccccc1 (stereo not drawn)	i
CCC(=O)Nc1ccc2nnc(-c3ccc(C(=O)Nc4ccc5c(c4)OCCO5)cc3)n2c1	i
COCCNC(=O)Cc1c[nH]c2ncc(-c3ccc(OC)cc3)cc12	35.5µM
O=C(CCCCCCCC(=O)N/N=C/c1ccc(Cl)cc1)N/N=C/c1ccc(Cl)cc1	i
CCOCC1(C)COc2ccc(C(=O)Nc3ccccn3)cc2N1 (stereo not drawn)	31.6µM

Screening results as filed in PubChem BioAssay.
